# Reference: PubChem BioAssay (EPA / NIEHS)
# Records with an inconclusive call do not appear. The source made the active and inactive calls. How the source made its calls: active means hit-call score of the fitted dose curve at least 0.9, where 1 is the maximum; inconclusive means response in the unintended direction; inactive means score below 0.9.
# Tests used:
# [1] = molecular target: human Caspase 8 (CASP8), CASP8 (gene 841) (UniProt Q14790); test: NVS_ENZ_hCASP8: NovaScreen (NVS) Enzymatic Assay for human Caspase 8 (CASP8) (AID 2283146)
# Sequence of human Caspase 8 (CASP8), CASP8 (gene 841) (Q14790 whole entry, looked up): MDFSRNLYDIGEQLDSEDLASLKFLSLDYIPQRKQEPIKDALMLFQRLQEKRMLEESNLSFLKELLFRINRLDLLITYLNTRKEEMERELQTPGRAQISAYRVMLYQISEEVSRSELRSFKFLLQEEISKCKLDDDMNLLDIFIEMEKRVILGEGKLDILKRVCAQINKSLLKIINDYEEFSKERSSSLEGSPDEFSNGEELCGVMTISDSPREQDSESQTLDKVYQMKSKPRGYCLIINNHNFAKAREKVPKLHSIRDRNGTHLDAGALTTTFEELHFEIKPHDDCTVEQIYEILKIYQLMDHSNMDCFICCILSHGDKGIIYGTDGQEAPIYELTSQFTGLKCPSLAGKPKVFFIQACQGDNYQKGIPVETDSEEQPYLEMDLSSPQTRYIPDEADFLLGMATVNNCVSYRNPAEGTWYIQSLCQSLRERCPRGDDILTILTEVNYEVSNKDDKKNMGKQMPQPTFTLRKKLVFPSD
# How it was run: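 E. coli-expressed enzyme was used in a cell-free fluorogenic substrate assay read 1 h after dosing. Loss of signal was scored relative to DMSO, and the primary screen was run in duplicate at 25 uM.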
# [2] = molecular target: human Ephrin type-A Receptor 1 (EphA1), EPHA1 (gene 2041) (UniProt P21709); test: NVS_ENZ_hEphA1: NovaScreen (NVS) Enzymatic Assay for human Ephrin type-A Receptor 1 (EphA1) (AID 2283158);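 further: activity is signal loss versus DMSO meaning EphA1 kinase inhibition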
# Sequence of human Ephrin type-A Receptor 1 (EphA1), EPHA1 (gene 2041) (P21709 whole entry, looked up): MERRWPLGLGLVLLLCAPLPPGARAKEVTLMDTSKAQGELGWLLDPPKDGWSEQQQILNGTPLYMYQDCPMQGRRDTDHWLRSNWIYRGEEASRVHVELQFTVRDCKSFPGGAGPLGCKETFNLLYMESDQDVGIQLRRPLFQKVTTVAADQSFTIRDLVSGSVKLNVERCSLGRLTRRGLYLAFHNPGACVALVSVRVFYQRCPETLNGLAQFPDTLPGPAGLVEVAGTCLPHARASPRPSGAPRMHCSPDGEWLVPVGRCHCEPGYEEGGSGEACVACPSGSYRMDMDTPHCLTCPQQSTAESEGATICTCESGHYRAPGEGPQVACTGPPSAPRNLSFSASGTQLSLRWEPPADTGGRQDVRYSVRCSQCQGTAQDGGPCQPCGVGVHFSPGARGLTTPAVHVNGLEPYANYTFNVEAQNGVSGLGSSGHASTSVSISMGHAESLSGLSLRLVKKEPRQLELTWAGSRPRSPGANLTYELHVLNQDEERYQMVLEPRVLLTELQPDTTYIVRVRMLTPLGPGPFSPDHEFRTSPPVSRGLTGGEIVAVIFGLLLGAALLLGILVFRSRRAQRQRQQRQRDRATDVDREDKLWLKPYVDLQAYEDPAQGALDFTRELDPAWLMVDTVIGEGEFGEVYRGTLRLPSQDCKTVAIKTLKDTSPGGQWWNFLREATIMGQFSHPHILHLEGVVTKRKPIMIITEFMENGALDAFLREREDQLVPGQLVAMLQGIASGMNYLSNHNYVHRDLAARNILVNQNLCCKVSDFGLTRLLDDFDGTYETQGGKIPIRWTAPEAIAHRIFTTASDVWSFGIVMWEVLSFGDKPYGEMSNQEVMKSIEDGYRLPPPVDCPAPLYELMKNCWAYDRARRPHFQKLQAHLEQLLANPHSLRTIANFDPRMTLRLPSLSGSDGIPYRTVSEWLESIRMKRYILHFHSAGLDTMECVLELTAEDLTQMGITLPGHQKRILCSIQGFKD
# How it was run: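 Here the EphA1 protein is recombinant and the substrate fluorescent, with electrophoretic separation before fluorescence detection at 1 hour. Signal loss against DMSO defines activity; plate controls included; follow-up concentration series reach 50 uM.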
# [3] = molecular target: human Matrix Metalloproteinase-7 (MMP7), MMP7 (gene 4316) (UniProt P09237); test: NVS_ENZ_hMMP7: NovaScreen (NVS) Enzymatic Assay for human Matrix Metalloproteinase-7 (MMP7) (AID 2283183)
# Sequence of human Matrix Metalloproteinase-7 (MMP7), MMP7 (gene 4316) (P09237 whole entry, looked up): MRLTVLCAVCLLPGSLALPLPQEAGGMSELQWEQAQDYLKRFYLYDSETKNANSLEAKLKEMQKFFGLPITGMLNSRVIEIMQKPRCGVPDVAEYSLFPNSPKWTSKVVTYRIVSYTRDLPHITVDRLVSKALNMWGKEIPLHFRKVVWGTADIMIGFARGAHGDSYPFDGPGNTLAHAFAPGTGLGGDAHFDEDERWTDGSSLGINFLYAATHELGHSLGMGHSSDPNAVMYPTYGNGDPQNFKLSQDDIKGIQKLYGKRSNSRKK
# How it was run: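 Cell-free fluorescence enzymatic assay read 1 h after compound addition, activity loss analyzed against DMSO. Primary duplicate testing at 25 uM; compounds meeting threshold rerun in singleton concentration-response up to 50 uM.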
# [4] = molecular target: human Matrix Metalloproteinase-3 (MMP3), MMP3 (gene 4314) (UniProt P08254); test: NVS_ENZ_hMMP3: NovaScreen (NVS) Enzymatic Assay for human Matrix Metalloproteinase-3 (MMP3) (AID 2283185)
# Sequence of human Matrix Metalloproteinase-3 (MMP3), MMP3 (gene 4314) (P08254 whole entry, looked up): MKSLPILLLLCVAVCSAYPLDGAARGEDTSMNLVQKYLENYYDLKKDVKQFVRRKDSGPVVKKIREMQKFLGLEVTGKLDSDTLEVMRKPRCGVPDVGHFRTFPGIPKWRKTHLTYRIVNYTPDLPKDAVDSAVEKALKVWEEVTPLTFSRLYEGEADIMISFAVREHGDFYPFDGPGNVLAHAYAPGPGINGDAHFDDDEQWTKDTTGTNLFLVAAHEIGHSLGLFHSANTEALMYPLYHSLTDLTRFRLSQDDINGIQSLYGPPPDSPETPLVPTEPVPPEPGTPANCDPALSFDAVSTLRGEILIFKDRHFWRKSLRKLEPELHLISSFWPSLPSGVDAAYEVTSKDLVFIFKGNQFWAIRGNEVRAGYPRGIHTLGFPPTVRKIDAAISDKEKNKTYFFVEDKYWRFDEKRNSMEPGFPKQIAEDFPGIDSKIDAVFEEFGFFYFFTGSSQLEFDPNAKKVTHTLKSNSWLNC
# How it was run: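 Cell-free recombinant human MMP3 activity, fluorescence intensity read 1 h after dosing. Primary screen duplicate at 25 uM, actives retested in concentration series; loss of signal vs DMSO baseline.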
# [5] = molecular target: human LYN Proto-Oncogene, Src family Tyrosine Kinase (LynA), LYN (gene 4067) (UniProt P07948); test: NVS_ENZ_hLynA: NovaScreen (NVS) Enzymatic Assay for human LYN Proto-Oncogene, Src family Tyrosine Kinase (LynA) (AID 2283173)
# How it was run: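 Recombinant kinase with fluorescent substrate; product separated from substrate by electrophoretic mobility shift and read 1 h after dosing. Duplicate screen at 25 uM, then concentration-response up to 50 uM; activity scored as signal loss against DMSO.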
# [6] = molecular target: Mitogen-activated protein kinase 3 (Homo sapiens) (UniProt P27361); test: NVS_ENZ_hMAPK3: NovaScreen (NVS) Enzymatic Assay for human Mitogen-Activated Protein Kinase 3 (MAPK 3) (AID 2283177)
# Sequence of Mitogen-activated protein kinase 3 (Homo sapiens) (P27361 whole entry, looked up): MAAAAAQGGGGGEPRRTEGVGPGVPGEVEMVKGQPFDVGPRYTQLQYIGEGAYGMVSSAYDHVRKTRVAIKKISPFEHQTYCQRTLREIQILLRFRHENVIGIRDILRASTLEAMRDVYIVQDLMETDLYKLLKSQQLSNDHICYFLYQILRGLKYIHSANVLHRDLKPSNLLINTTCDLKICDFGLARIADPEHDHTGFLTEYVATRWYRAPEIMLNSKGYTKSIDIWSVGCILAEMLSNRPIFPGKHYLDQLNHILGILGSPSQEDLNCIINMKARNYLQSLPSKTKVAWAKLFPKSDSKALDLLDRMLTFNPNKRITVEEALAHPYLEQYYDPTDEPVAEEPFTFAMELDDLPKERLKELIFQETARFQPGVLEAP
# How it was run: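 Cell-free enzymatic assay with recombinant protein and specific substrate; fluorescence and electrophoretic mobility shift read-out 1 h after dosing. Primary screen duplicate at 25 uM; actives then run in concentration-response up to 50 uM, loss of signal versus DMSO.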
# [7] = molecular target: human Matrix Metalloproteinase-2 (MMP2), MMP2 (gene 4313) (UniProt P08253); test: NVS_ENZ_hMMP2: NovaScreen (NVS) Enzymatic Assay for human Matrix Metalloproteinase-2 (MMP2) (AID 2283184)
# How it was run: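 Cell-free recombinant MMP2 activity with a fluorescent substrate, read 1 h after dosing. Primary screen in duplicate at 25 uM; actives then run in concentration series; loss of signal fitted versus DMSO.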
# [8] = molecular target: human Colony Stimulating Factor 1 Receptor (CSF1R), CSF1R (gene 1436) (UniProt P07333); test: NVS_ENZ_hCSF1R: NovaScreen (NVS) Enzymatic Assay for human Colony Stimulating Factor 1 Receptor (CSF1R) (AID 2283150)
# Sequence of human Colony Stimulating Factor 1 Receptor (CSF1R), CSF1R (gene 1436) (P07333 whole entry, looked up): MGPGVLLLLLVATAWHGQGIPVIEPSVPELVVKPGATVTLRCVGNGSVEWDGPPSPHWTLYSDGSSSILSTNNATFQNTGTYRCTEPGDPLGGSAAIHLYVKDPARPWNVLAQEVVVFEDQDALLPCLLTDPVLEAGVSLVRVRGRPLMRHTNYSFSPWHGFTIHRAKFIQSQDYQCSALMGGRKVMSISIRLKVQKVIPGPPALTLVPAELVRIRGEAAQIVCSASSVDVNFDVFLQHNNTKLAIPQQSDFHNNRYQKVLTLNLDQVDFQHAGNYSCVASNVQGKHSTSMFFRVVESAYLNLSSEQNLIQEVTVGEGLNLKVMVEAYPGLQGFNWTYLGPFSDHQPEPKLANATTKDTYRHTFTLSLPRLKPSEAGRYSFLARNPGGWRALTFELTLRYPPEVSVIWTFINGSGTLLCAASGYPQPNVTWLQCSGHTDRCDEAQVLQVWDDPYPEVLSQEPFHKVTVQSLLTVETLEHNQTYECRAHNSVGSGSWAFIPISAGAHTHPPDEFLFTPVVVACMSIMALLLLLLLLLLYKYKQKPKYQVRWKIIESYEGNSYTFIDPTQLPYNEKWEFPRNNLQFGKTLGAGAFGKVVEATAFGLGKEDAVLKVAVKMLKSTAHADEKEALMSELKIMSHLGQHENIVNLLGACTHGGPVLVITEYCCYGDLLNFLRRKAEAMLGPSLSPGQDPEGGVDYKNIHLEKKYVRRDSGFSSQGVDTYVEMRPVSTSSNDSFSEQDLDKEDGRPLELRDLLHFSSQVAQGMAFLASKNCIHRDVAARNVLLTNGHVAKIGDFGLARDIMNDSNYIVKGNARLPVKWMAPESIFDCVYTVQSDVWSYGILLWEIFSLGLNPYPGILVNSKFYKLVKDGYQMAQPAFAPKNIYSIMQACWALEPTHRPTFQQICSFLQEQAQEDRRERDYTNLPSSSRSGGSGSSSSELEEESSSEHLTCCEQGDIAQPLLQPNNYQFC
# How it was run: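 Cell-free recombinant human CSF1R kinase with fluorescent substrate, product separated by electrophoretic mobility shift; read 1 h after dosing. Primary screen at 25 uM in duplicate, actives then in concentration-response up to 50 uM, relative to DMSO.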
# [9] = molecular target: human Esterase Plasma (ES), BCHE (gene 590) (UniProt P06276); test: NVS_ENZ_hES: NovaScreen (NVS) Enzymatic Assay for human Esterase Plasma (ES) (AID 2283157)
# Sequence of human Esterase Plasma (ES), BCHE (gene 590) (P06276 whole entry, looked up): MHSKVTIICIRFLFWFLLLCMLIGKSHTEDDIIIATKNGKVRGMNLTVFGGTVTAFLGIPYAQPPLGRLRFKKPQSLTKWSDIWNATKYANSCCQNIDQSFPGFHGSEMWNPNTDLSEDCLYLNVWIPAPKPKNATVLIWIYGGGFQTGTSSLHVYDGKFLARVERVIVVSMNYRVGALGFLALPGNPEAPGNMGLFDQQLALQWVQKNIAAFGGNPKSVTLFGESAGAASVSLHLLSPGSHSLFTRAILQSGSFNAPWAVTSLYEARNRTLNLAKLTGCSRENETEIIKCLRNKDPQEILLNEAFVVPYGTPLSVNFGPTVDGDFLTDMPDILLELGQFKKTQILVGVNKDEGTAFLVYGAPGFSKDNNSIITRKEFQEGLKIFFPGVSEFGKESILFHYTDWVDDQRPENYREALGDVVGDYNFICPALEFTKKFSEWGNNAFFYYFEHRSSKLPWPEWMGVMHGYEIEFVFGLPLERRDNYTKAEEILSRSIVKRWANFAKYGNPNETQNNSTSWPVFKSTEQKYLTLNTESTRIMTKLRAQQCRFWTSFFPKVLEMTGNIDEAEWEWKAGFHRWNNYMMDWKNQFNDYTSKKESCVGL
# How it was run: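 Chemicals were added to plasma-extracted human enzyme in a cell-free format, and activity was read colorimetrically after 0.25 hour. Activity loss was referenced to DMSO; concentration-response top dose was 50 uM.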
# [10] = molecular target: Histone deacetylase 3 (Homo sapiens) (UniProt O15379); test: NVS_ENZ_hHDAC3: NovaScreen (NVS) Enzymatic Assay for human Histone Deacetylase 3 (HDAC3) (AID 2283163)
# How it was run: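 Recombinant human HDAC3 with fluorescent substrate, 1 h after dosing; product separated from substrate by electrophoretic mobility shift and read by fluorescence. Primary screen at 25 uM in duplicate; actives (e.g. ≥30% inhibition) retested in concentration-response up to 50 uM.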
# [11] = molecular target: Glycogen synthase kinase-3 beta (Homo sapiens) (UniProt P49841); test: NVS_ENZ_hGSK3b: NovaScreen (NVS) Enzymatic Assay for human Glycogen Synthase Kinase-3 beta (GSK3b) (AID 2283165)
# Sequence of Glycogen synthase kinase-3 beta (Homo sapiens) (P49841 whole entry, looked up): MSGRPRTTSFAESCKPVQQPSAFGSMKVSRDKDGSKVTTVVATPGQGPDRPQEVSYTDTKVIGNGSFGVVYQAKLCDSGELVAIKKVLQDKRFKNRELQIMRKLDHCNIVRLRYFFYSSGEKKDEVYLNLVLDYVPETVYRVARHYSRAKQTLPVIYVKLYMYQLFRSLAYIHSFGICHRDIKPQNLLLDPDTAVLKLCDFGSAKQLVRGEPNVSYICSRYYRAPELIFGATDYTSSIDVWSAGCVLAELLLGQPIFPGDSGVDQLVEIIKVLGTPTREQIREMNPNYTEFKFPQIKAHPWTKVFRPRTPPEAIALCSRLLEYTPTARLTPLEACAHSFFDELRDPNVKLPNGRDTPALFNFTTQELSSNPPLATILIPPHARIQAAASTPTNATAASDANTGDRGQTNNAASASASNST
# How it was run: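 Recombinant enzyme with specific fluorescent substrate, 1 h, product separated by electrophoretic mobility shift. Primary duplicate screen at 25 uM; actives (e.g. 30% inhibition) followed in singleton concentration-response to 50 uM. Signal loss fitted versus DMSO.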
# [12] = molecular target: human Elastase, ELANE (gene 1991) (UniProt P08246); test: NVS_ENZ_hElastase: NovaScreen (NVS) Enzymatic Assay for human Elastase (AID 2283153)
# How it was run: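 Cell-free elastase from human neutrophils, 1.5 h after dosing, activity read by absorbance. Primary screen in duplicate at 25 uM; hits (e.g., 30% inhibition) rerun in singleton concentration-response up to 50 uM, fitted versus DMSO.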
# [13] = molecular target: Collagenase 3 (Homo sapiens) (UniProt P45452); test: NVS_ENZ_hMMP13: NovaScreen (NVS) Enzymatic Assay for human Matrix Metalloproteinase-13 (MMP13) (AID 2283182)
# How it was run: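 Recombinant MMP13 cleaving fluorescent substrate, cell-free, measured 1 h after dosing. Primary duplicate screen at 25 uM; actives tested in concentration-response up to 50 uM; loss of signal relative to DMSO.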
# [14] = molecular target: human Dual Specificity Protein Phosphatase 3 (DUSP3), DUSP3 (gene 1845) (UniProt P51452); test: NVS_ENZ_hDUSP3: NovaScreen (NVS) Enzymatic Assay for human Dual Specificity Protein Phosphatase 3 (DUSP3) (AID 2283152);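 further: phosphatase activity of recombinant human DUSP3 on a fluorogenic substrate without cells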
# How it was run: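 Cell-free assay with recombinant human DUSP3 and fluorogenic substrate, read by fluorescence intensity. Primary screen ran duplicate at 25 uM; actives followed up in concentration series; loss of signal versus DMSO scored.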
# [15] = molecular target: human MAP Kinase-Activated Protein Kinase 2 (MAPKAPK2), MAPKAPK2 (gene 9261) (UniProt P49137); test: NVS_ENZ_hMAPKAPK2: NovaScreen (NVS) Enzymatic Assay for human MAP Kinase-Activated Protein Kinase 2 (MAPKAPK2) (AID 2283178)
# How it was run: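 Cell-free recombinant human MAPKAPK2 activity measured by fluorescence with electrophoretic mobility shift separation of substrate and product, 1 hr after dosing. Loss of signal versus DMSO; primary screen at 25 uM, concentration-response up to 50 uM.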
# [16] = molecular target: human Casein Kinase 1-delta (CK1D), CSNK1D (gene 1453) (UniProt P48730); test: NVS_ENZ_hCK1D: NovaScreen (NVS) Enzymatic Assay for human Casein Kinase 1-delta (CK1D) (AID 2283148)
# Sequence of human Casein Kinase 1-delta (CK1D), CSNK1D (gene 1453) (P48730 whole entry, looked up): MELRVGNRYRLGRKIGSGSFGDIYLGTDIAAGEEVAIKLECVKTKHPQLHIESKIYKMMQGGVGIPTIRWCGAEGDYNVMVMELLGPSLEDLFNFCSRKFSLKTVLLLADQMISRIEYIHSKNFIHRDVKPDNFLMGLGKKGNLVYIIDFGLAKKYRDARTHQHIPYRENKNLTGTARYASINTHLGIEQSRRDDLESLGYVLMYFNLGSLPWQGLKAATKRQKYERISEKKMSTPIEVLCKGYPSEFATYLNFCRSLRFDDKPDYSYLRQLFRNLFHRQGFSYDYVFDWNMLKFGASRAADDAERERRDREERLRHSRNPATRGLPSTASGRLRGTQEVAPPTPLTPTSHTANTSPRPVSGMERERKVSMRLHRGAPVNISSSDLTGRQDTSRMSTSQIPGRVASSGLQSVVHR
# How it was run: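 Recombinant human CK1-delta, cell-free; fluorescent substrate with electrophoretic mobility-shift separation of product, read 1 h after dosing. Single 25 uM duplicate screen, then concentration-response up to 50 uM; loss of signal vs DMSO.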
# [17] = molecular target: human FYN Proto-Oncogene, Src family Tyrosine Kinase (Fyn), FYN (gene 2534) (UniProt P06241); test: NVS_ENZ_hFyn: NovaScreen (NVS) Enzymatic Assay for human FYN Proto-Oncogene, Src family Tyrosine Kinase (Fyn) (AID 2283161)
# How it was run: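 Recombinant enzyme with fluorescent substrate, product separated by electrophoretic mobility shift; read 1 h after dosing. Duplicate 25 uM single-point screen, actives retested in concentration series; loss of signal vs DMSO.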
# [18] = molecular target: human c-Jun N-terminal Kinases (JNK2), MAPK9 (gene 5601) (UniProt P45984); test: NVS_ENZ_hJNK2: NovaScreen (NVS) Enzymatic Assay for human c-Jun N-terminal Kinases (JNK2) (AID 2283171)
# How it was run: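 Cell-free recombinant human JNK2 activity assay; fluorescent substrate and product separated by electrophoretic mobility shift, read 1 h after dosing. Primary duplicate screen at 25 uM; actives run in concentration-response up to 50 uM, relative to DMSO.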
smiles,measurement,setting,value
CC(C)CCO,outcome,[1],inactive
same,outcome,[2],inactive
same,outcome,[3],inactive
same,outcome,[4],inactive
CC(C)c1cccc(C(C)C)c1N1C(=O)c2ccc(O)cc2C1=O,outcome,[1],inactive
same,outcome,[5],inactive
same,outcome,[6],inactive
same,outcome,[3],inactive
same,outcome,[7],inactive
COCCOc1cc2cc(C(=O)NC3CCN(C(C)C)CC3)n(CC(=O)Nc3ccc(Cl)cn3)c2cn1,outcome,[8],inactive
same,AC50,[9],23.3 µM (active)
same,outcome,[10],inactive
same,outcome,[11],inactive
CCc1cc(SCc2sc(-c3ccc(C(F)(F)F)cc3)nc2CN2CCN(c3ccc(OC)cc3)CC2)ccc1OCC(=O)O,AC50,[12],2.7 µM (active)
same,outcome,[11],inactive
same,AC50,[13],5.85 µM (active)
same,AC50,[7],19.8 µM (active)
same,outcome,[4],inactive
CCCCC(CC)COC(=O)CCCCCCCCC(=O)OCC(CC)CCCC (stereo unspecified),AC50,[12],23.4 µM (active)
same,outcome,[6],inactive
Nc1ccc(Nc2ccccc2)cc1,AC50,[14],7.11 µM (active)
same,AC50,[9],29.8 µM (active)
same,outcome,[15],inactive
same,AC50,[13],5.61 µM (active)
CCNc1ccccc1,outcome,[1],inactive
C1=CCCC=CCCC=CCC1,outcome,[16],inactive
CCN(C(=O)c1cc(C)cc(OC[C@H](C)Nc2ccncc2)c1)C(C)C,outcome,[8],inactive
same,AC50,[9],11.8 µM (active)
same,outcome,[11],inactive
Cc1ccc(N)cc1O,outcome,[16],inactive
same,outcome,[8],inactive
same,outcome,[2],inactive
same,outcome,[17],inactive
same,outcome,[10],inactive
same,outcome,[11],inactive
same,outcome,[18],inactive
same,outcome,[5],inactive
same,AC50,[6],20.1 µM (active)
COc1ccc(/C=C/S(=O)(=O)NC(=O)c2ccc(C)cc2Cl)cc1,AC50,[16],30.5 µM (active)
same,outcome,[2],inactive
O=C(O)c1cccc(N(Cc2cccnc2)c2ccc(OC(F)F)c(OC(F)F)c2)c1,AC50,[16],10.9 µM (active)
same,AC50,[18],4.96 µM (active)
same,outcome,[6],inactive
Cc1[nH]cnc1C[C@H]1CCc2c(C)c3ccccc3n2C1=O,AC50,[16],13.9 µM (active)
same,AC50,[9],14.4 µM (active)
same,AC50,[4],29.9 µM (active)
